TROY signal inh: inhibitors of TROY-driven NF-kB signaling, primary screen, Q293 LMP1-TROYcd cells, NF-kB luciferase, uHTS; AID 1347056, 2019; Q293 LMP1-TROYcd NF-kB luciferase reporter, 4 h; inhibition, % at 10 µM; 360,000 tested, 0.98% active;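 active = compounds whose plate-normalised and pattern-corrected inhibition of the luciferase reporter signal at the single screening dose is 50% or more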
TWEAK-Fn14 inh: inhibitors of TWEAK-Fn14 signaling, primary screen, luciferase reporter cells, uHTS. TWEAK-stimulated Fn14 reporter cells, luciferase luminescence, 8 h. inhibition, % at 10 µM. 360,000 tested, 2% active; in the data active = inhibition above about 50%
HSF-1 act: HSF-1 activators, primary screen, NIH3T3-HGL cells, MG132 stress, luminescence, single point | NIH3T3-HGL HSF-1 luciferase reporter, 8 h; 100% = twice DMSO control signal | activation, % at 9 µM | 300,000 tested, 1.7% active;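 active = mean replicate activation of at least 50% with a set share of replicates each reaching 50%; inconclusive = only one of those two conditions met; inactive = mean below 50% and too few replicates reaching it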;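 also: 0% = median of the neutral control wells and 100% = twice that signal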
LGR2 antag: inhibitors of bursicon-induced LGR2 CRE-luciferase signal, primary screen, cell-based, HEK293, CRE-luciferase reporter, bursicon stimulation; bursicon-stimulated, 4 h; inhibition, % at 9.99 µM; Drosophila bursicon receptor LGR2 (rickets); AID 720647, 2013; 380,000 tested, 0.35% active;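 active = drop in luminescence signal, shown as inhibition above about 50% in the replicate tests, limit read from the data, passing the limit was not always enough; inconclusive = probably only some replicates passing the limit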;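 also: agonist challenge used bursicon conditioned medium at about half maximal strength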
HSF1 inh: HSF1 inhibitors in luciferase reporter cells, primary screen, cell-based, NIH3T3, luminescence | NIH3T3-HGL HSE-luciferase, MG132-induced, luminescence 8 h; stronger effect = lower value | activity change, negative = inhibition, % at 7.5 µM (by protocol) | 300,000 tested, 0.77% active;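 active = more than half of replicate wells show activity change below -50%, luminescence cut by over half; inconclusive = some wells, but at most half, below -50%; inactive = no replicate well below -50%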;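 also: luciferase reports HSF-1 transcriptional activity via heat shock element; 0% = median of DMSO wells and -100% = zero luminescence signal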
EBV LMP1 NFkB: EBV LMP1-driven NF-kappaB luciferase reporter inhibitors, primary screen, cell-based, luminescence, single point. LMP1-induced NF-kappaB luciferase reporter cells. inhibition, % at 12.5 µM. 350,000 tested, 0.69% active; in the data active = inhibition above about 41%; inconclusive = no clear call, values can overlap the other calls;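 also: 0% = neutral control wells and 100% = reference inhibitor control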
* hit, by the source's call; ? = inconclusive; nt = no result given. Hits are enriched below; roughly 3.6% of the tested compounds scored in any of these assays.

SMILES	TROY signal inh	TWEAK-Fn14 inh	HSF-1 act	LGR2 antag	HSF1 inh	EBV LMP1 NFkB
COc1ccc(NC(=O)Nc2ccc3c(c2)C(=O)N([C@H](C)CO)C[C@@H](C)[C@@H](CN(C)CC2CCCCC2)OCCCC[C@@H](C)O3)cc1	nt	nt	nt	-9	nt	nt
OC(COCC(F)(F)C(F)(F)C(F)(F)C(F)F)Cn1c2ccc(Cl)cc2c2cc(Cl)ccc21 (stereo unspecified)	57*	64*	3	nt	5	-41
O=C(O)c1ccc(OCc2ccc(C(=O)O)o2)cc1	-20	-10	-14	6	-3	-5
O=C(C[C@H]1CC[C@@H](NC(=O)c2ccncc2)[C@H](CO)O1)NCc1ccncn1	nt	nt	nt	-9	nt	nt
CN(C)CC(=O)Nc1ccc2c(c1)[C@H]1C[C@H](CC(=O)NCCN3CCCCC3)O[C@@H](CO)[C@H]1O2	nt	nt	nt	4	nt	nt
COC(=O)c1sccc1NC(=O)Nc1ccc(C(C)=O)cc1	37	59*	nt	-53	nt	-10
O=C(Cc1ccccn1)N[C@@H]1C=C[C@@H](CC(=O)N2CCCCC2)O[C@H]1CO	nt	nt	nt	9	nt	nt
O=C(O)c1ccc(-c2nc3ccccc3s2)o1	-19	-30	15	11	8	2
CCC(=O)N1CC2(CCN(S(C)(=O)=O)CC2)c2c(n(C)c3cc(OC)ccc23)[C@@H]1CO	nt	nt	nt	3	nt	nt
Cc1ccc(Sc2cnc3ccccc3n2)cc1	-45	-7	36	nt	10	56*
CCCNC(=O)C[C@@H]1C[C@H]2c3cc(NC(=O)NC4CCCC4)ccc3O[C@H]2[C@H](CO)O1	nt	nt	nt	-19	nt	nt
O=C(C[C@@H]1C[C@@H]2c3cc(NC(=O)Nc4ccccc4)ccc3O[C@@H]2[C@@H](CO)O1)NCC1CC1	nt	nt	nt	-11	nt	nt
CCN(CC)S(=O)(=O)c1ccc(Cl)c(NC(=O)COC(=O)c2cc(-c3ccccc3Cl)nc3ccccc23)c1	95*	110*	7	13	2	-5
O=C(CSc1ncnc2c1nnn2Cc1ccccc1)NC1CCCCC1	32	35	80*	23	66	2
O=C(c1ccc(CS(=O)Cc2ccccc2Cl)o1)N1CCN(c2cccc(Cl)c2)CC1 (stereo unspecified)	8	14	9	8	-6	70*
CO[C@@H]1CN(C)C(=O)c2ccc(NC(C)=O)cc2OC[C@H](C)N(C(=O)c2ccncc2)C[C@@H]1C	nt	nt	nt	16	nt	nt
Clc1ccc2nc(N3CCN(c4ccccc4)CC3)sc2c1	11	30	?	nt	40	-7
CCOc1cccc(/C=C(/C#N)c2nc3ccccc3[nH]2)c1OCC(=O)O	58*	61*	-43	-13	-33	1
Oc1cccc2c(NC(=S)Nc3ccc(OC(F)F)cc3)cccc12	48	91*	-14	14	-10	-13
COc1ccc2c3c(n(C)c2c1)[C@@H](CO)N(C(=O)Nc1ccccc1F)CC31CN(C(=O)c2ccccc2)C1	nt	nt	nt	-3	nt	nt
C[C@@H]1CN([C@@H](C)CO)C(=O)c2cc(NC(=O)Cc3ccccc3)ccc2O[C@@H](C)CCCCO[C@@H]1CN(C)Cc1ccccc1	nt	nt	nt	10	nt	nt
CC(=O)Nc1ccc(NC(=O)c2ccc(N(Cc3ccccc3C)S(C)(=O)=O)cc2)cc1	-13	86*	18	25	5	-8
COc1cc(-c2cc(-c3ccccc3)nc(SCC(=O)Nc3nccs3)c2C#N)cc(OC)c1OC	8	7	-2	nt	-5	-6
COc1ccc2c3c(n(C)c2c1)[C@@H](CO)N(C(=O)c1ccccc1)CC31CCN(C(C)=O)CC1	nt	nt	nt	-9	nt	nt
S=c1[nH]nc(-c2ccco2)n1/N=C/C(Cl)=C/c1ccccc1	-11	43	182*	-21	142	-14
SMILES	TROY signal inh	TWEAK-Fn14 inh	HSF-1 act	LGR2 antag	HSF1 inh	EBV LMP1 NFkB
C[n+]1c(-c2ccccc2)cc2c(=Cc3ccccc3)c3ccccc3n21	28	74*	nt	?	nt	30
C[C@H](CO)N1C[C@H](C)[C@H](CN(C)C(=O)c2ccc3c(c2)OCO3)Oc2ncc(C3=CCCC3)cc2C1=O	nt	nt	nt	5	nt	nt
O=C(Nc1ccc(CN2CCOCC2)cc1)c1ccc(Br)o1	-49	3	47	-31	5	-12
O=C(Cc1ccncc1)Nc1ccc2c(c1)[C@@H]1C[C@@H](CC(=O)N3CCCCC3)O[C@H](CO)[C@@H]1O2	nt	nt	nt	2	nt	nt
COC(=O)c1ccccc1-n1c(CCC(=O)O)ccc1-c1ccc(F)cc1	-17	5	12	2	3	2
Cc1ccc(NC(=O)c2ccc(OC(F)(F)F)cc2)cc1S(=O)(=O)N(C)C	13	52*	11	-4	-2	12
CO[C@H]1CN(C)C(=O)c2cc(NC(=O)Nc3cccc(Cl)c3)ccc2OC[C@@H](C)N(C)C[C@@H]1C	nt	nt	nt	-8	nt	nt
O=C(Nc1ccc(Cc2nc3ccccc3s2)cc1)c1ccncc1	27	59*	0	7	-1	11
CCC(=O)N(C1=C(NC)C(=O)c2ccccc2C1=O)C(C)C	18	61*	-2	-6	3	0
Cc1[nH]n(-c2ccc(Br)cc2)c(=O)c1/C=N/NC(=O)c1ccccc1	2	33	39	-6	13	47*
CCOC(=O)N1CCN(C(=O)CN2C(=O)c3ccccc3S2(=O)=O)CC1	-51	-15	-17	-24	-7	3
COc1ccccc1NC(=O)N[C@@H]1CC[C@@H](CCn2cc(-c3ccccc3)nn2)O[C@@H]1CO	nt	nt	nt	-38	nt	nt
O=C(Nc1ccc2ccccc2c1)c1ccc(Br)o1	-65	-12	65*	-88	27	-26
CC(=O)NC(Nc1c(C)n(C)n(-c2ccccc2)c1=O)C(Cl)(Cl)Cl (stereo unspecified)	63*	-1	-9	1	-3	-7
CCCC(=O)Nc1ccc2c(c1)C(=O)N(C)[C@H]1CC[C@@H](CC(=O)Nc3ccccc3)O[C@@H]1CO2	nt	nt	nt	-3	nt	nt
O=C1c2cccc3cccc(c23)C(=O)N1OS(=O)(=O)c1ccc(Br)cc1	37	-2	22	-4	10	1
C/C(=N/NC(=O)c1ccc2c(c1)OCCO2)c1ccc([N+](=O)[O-])cc1	-38	-16	-65	4	-67*	-14
COC(=O)C1CSC(C(=O)OC)N1C(=O)Nc1c(C)cccc1C (stereo unspecified)	-2	-9	-14	15	-4	8
O=C(N/N=C/c1ccccc1F)c1csc2c1CCCC2	-27	24	65*	-8	46	6
CCOC(=O)C1CCN(C(=O)c2cc3c(ccc4ccccc43)o2)CC1	-39	-28	77*	-129	52	-31

Compound activity from PubChem BioAssay.
